# High-throughput results (PubChem)
# USP2a block: inhibitors of human ubiquitin-specific protease USP2a | USP2 core, Ub-CHOP2 coupled fluorogenic reporter, 485/531 | actives 0.01% (n = 330,000) | Potency, µM (doses to about 38.3 µM), for the others: top-dose activity change, negative = inhibition, usual class: inhibitors | O75604;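 further: plate controls were DMSO wells for no effect and full inhibition by NEM control for full effect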
#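 Cell-free coupled assay: 10nM USP2 core preincubated 30min RT with compound in Tris-HCl pH 8.0/CaCl2/CHAPS buffer, then 25nM Ub-CHOP2 and 25nM reporter substrate; fluorescence (Ex 485/Em 531) read after 60min RT, normalized to NEM inhibition, concentration-response curves fitted.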
# PTAP TSG101 blk: blocks PTAP/TSG101 interaction to inhibit HIV-1 budding; 340,000 tested, under 10 active; Q99816; Potency, µM (doses to about 115 µM), inactives show at the top dose activity change, negative = inhibition, usual class: inhibitors; Fluorescence polarization, FITC-PTAP peptide / Tsg101 binding; AID 493005; active means well fitted inhibition curve with a large enough effect in the main read-out, with a control signal flat, not every such curve was filed as active; inconclusive means small, poorly fitted or top-dose-only effect, or effect the other way, or a change in a side signal; inactive means no such curve, though single readings can be large or run the other way; further: % of control where 0% means no effect
#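 Steps: Tsg101 binding domain dispensed (10 uM final), compounds pinned in DMSO, FITC-labeled PTAP-motif peptide added (50 nM final); after 20 min binding at room temperature, polarization measured.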
# Eya2 inh: blocks the phosphatase activity of human Eya2; recombinant Eya2, OMFP fluorescence dephosphorylation (OMFP is methylfluorescein phosphate); Potency, µM (doses to about 76.9 µM), for the others: at the highest dose activity, negative = inhibition, usual class: inhibitors; actives 0.006% (n = 330,000); further: on the % scale 0 is the no-effect control and ±100 the full control effect
# Target sequence (O00167 whole entry, looked up): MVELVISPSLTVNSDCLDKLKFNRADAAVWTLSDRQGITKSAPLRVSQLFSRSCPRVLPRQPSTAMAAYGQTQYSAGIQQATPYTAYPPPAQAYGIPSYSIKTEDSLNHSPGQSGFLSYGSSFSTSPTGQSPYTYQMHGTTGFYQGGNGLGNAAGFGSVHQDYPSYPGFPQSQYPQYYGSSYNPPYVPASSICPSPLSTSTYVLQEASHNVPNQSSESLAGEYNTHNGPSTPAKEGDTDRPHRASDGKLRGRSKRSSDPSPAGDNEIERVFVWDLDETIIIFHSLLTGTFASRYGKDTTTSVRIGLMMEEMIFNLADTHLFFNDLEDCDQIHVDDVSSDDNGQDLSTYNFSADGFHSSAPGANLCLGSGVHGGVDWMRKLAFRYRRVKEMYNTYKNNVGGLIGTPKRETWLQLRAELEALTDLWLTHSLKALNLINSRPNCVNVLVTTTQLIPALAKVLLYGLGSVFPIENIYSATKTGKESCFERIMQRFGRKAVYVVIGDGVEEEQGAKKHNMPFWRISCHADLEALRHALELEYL
#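 Eya2 (0.2 uM) preincubated 10 min at ambient with compound, then OMFP substrate added at 50 uM; 10 min reaction in 50 mM HEPES pH 7.5, 50 mM NaCl, 5 uM MgCl2, 0.05% BSA, 1 mM DTT. Fluorescence read at Ex 485/Em 525 nm.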
# 12-LOX inh: blocks human arachidonate 12S-lipoxygenase; P18054; purified 12hLO, xylenol orange hydroperoxide absorbance; Potency, µM (top dose mostly 108 µM), without a hit: top-dose activity change, negative = inhibition, actives largely listed as inhibitors; actives 1.1% (n = 580,000); AID 1671190; further: on the % scale 0 is the no-effect control and ±100 the full control effect
#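 Hydroperoxide product was detected by ferrous iron/xylenol orange as the 573 to 405 nm absorbance ratio. Arachidonic acid at 40 uM (final) was turned over for 30 min at room temperature by 150 nM human 12hLO, pH 7.0 Hepes buffer, after 15 min compound preincubation.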
# The depositor's hits bear a star; ? = inconclusive; / = no result shown; ! = not confirmed by another sample; [ ] = another dose, or the depositor's remark. Only some compounds are listed: those with a hit (about 1.1% of all), similar ones and a draw of the others. Unless noted, the call rests on the fitted dose curve; in most records, active means well fitted curve in the direction sought with a large enough effect; inconclusive means small, poorly fitted or top-dose-only effect, or another doubt; inactive means no such curve, though single readings can be large; an effect the other way counts as inactive or inconclusive. Potency means the concentration at half of the fitted maximal effect.
SMILES,USP2a block,PTAP TSG101 blk,Eya2 inh,12-LOX inh
S=C(Nc1ccccn1)NC1CCCCC1,0%,-4%,1%,22µM*
O=C(/C=C/c1ccc(-c2ccc(Cl)cc2Cl)o1)c1ccc(Br)cc1,/,/,/,8.9µM*
O=C(COc1ccc(F)cc1)Nc1ccc(-c2nnc3n2CCCC3)cc1,/,/,/,32µM*
OC[C@H]1CCN(Cc2ccc(-c3cccc(Cl)c3Cl)o2)C[C@@H]1O,/,/,/,21%
O=C(NC(=S)Nc1cccc(O)c1)C12CC3CC(CC(C3)C1)C2,/,/,/,22µM*
Cc1cc2ccccn2c1C(=S)NC(=O)c1ccccc1,0%,0%,-1%,22µM*
CN1CCCN(C(=O)c2ccc(F)cc2)c2ccccc21,/,/,/,14%
N#CC1=C2SCN(Cc3ccco3)CN2C(=O)CC1c1c(F)cccc1Cl (stereo unspecified),1%,0%,-11%,?
O=C(Sc1ccccc1)c1ccccc1,/,/,/,-27%
COc1cc(/C=C/c2cc[n+](C)cc2)ccc1OCC(=O)Nc1ccc(Cl)c(Cl)c1,?,2%,0%,50µM*
Cc1cc(C)c2nc(SCC(=O)N(C)CCC#N)cc(C)c2c1,/,/,/,-14%
O=C1CCCC(O)=C1Sc1cc(Cl)c(Cl)cc1Cl,/,-2%,/,40µM*
O=C(O)c1ccccc1NS(=O)(=O)c1cccc(-n2sc3ccccc3c2=O)c1,0%,-3%,0%,0.22µM*
CCCn1c(/C=C/c2ccco2)nc2ccccc21,2%,1%,-25%,?
COc1ccc(-c2n[nH]c(=S)n2-c2ccc(C)cc2C)cc1,-1%,1%,-2%,6.3µM*
CC(=O)Nc1ccc(OCCCN2CCC(C(O)(c3ccccc3)c3ccccc3)CC2)cc1,/,/,/,-27%
Cc1ccc(NC(=O)CSc2nc(-c3ccco3)ccc2C#N)cc1C,/,/,/,-26%
COc1ccc(CCNC(=O)c2ccc3c(c2)CCC(=O)N3)cc1OC,/,/,/,-21%
COc1cc(NC(=S)NC(=O)c2cccs2)ccc1NC(=O)C(C)C,9%,-2%,-15%,7.1µM*
COc1ccc(/C=C(\NC(=O)c2ccccc2)C(=O)OC[C@@H]2CCC[N+]3(C)CCCCC23)cc1OC (stereo partly specified),0%,1%,13%,?
COc1cccc(Nc2cnc3ccc(-c4ccc(OC)c(OC)c4)nn23)c1,/,/,/,-20%[176 µM]
Cc1ccc(CN2CCN(C(=O)c3ccc4c(c3)C(O)CCCCCN4C)CC2)cc1 (stereo unspecified),/,/,/,0%
CCc1cc(=O)n(CC(=O)N2CCN(c3ccccc3F)CC2)c(N2CCOCC2)n1,/,/,/,30%
Cc1ccccc1Cc1c(C)nc2c(C(=O)NCCc3noc(-c4ccncc4)n3)cnn2c1C,/,/,/,7%
O=C(c1cccc(Cl)c1)N1CCC2(CC1)Cc1ccccc1NC2=O,/,/,/,15%
SMILES,USP2a block,PTAP TSG101 blk,Eya2 inh,12-LOX inh
CCOc1cc(CNc2ccc(N3CCOCC3)cc2)cc(Br)c1OCC,0%,-1%,-19%,32µM*
C=CCNC(=S)NN=C1CCCCCCC1,0%,-9%,-1%,14µM*
O=C(NCC(=O)N1CCN(c2ccc(F)cc2)CC1)NCc1ccc(F)cc1,/,/,/,14%
Cc1cccc(-n2cc[nH]c2=S)c1C,-4%,0%,-3%,50µM*
COc1cc(/C=C(/C#N)c2ccc(C(F)(F)F)cn2)ccc1O,/,/,/,8.9µM*
Cc1ccc(C(=O)/C=C/c2ccc(-c3ccc(C)cc3)o2)cc1,5%,3%,-16%,?
O=C(NCc1ccc(-c2nc3ccccc3s2)o1)c1ccccc1Br,/,/,/,-21%
S=C(Nc1ccccc1)Nc1nc2ccccc2n1CCOc1ccc(Cl)cc1,2%,-4%,-6%,8.9µM*
Cc1cc(C2CCCCC2)n(O)c(=O)c1,-2%,-2%,7%,40µM*!
CC(C)c1ccc(NS(=O)(=O)c2ccc3[nH]cc(C(=O)NC4CCCCC4)c(=O)c3c2)cc1,/,/,/,35µM*
CCOC(=O)[C@H](CCc1ccccc1)N[C@@H](C)C(=O)N1[C@@H](C(=O)O)C[C@@H]2CCC[C@@H]21,/,/,/,-9%[57.4 µM]
COCCNC(=O)[C@@H]1Cc2cn(Cc3nccn3C)c3cccc(c23)[C@H](CC(C)C)N1,/,/,/,76%[176 µM]
COc1ccc(NC(=S)NNc2ccc(S(=O)(=O)Nc3ccccc3C(=O)O)cc2[N+](=O)[O-])cc1,-2%,-9%,-23%,7.9µM*
COc1ccc(Cc2nnc(SCC(=O)Nc3ccc(Br)c(C)c3)n2C)cc1,/,/,/,36%
O=C(O)C/C(=C\c1ccc2c(c1)OCO2)c1nc2ccccc2s1,-2%,-7%,11%,5%
CCOC(=O)C1Nc2ccc(C)cc2C2C=CCC12 (stereo unspecified),/,-9%,/,32µM*
O=C1NN(c2ccc(Cl)cc2)C(=O)/C1=C\c1ccc(-c2cccc(C(=O)O)c2)o1,7%,-2%,12%,40µM*
Cc1ccc(C(=O)Nn2c(O)c(C=C3N=c4ccccc4=N3)sc2=S)cc1,0%,-26%,11%,25%
CCC(NC(=S)NCc1ccc(F)cc1)c1ccc(C(C)C)cc1 (stereo unspecified),1%,-1%,-14%,?
O=C(O)c1cccc(S(=O)(=O)NNc2ccccc2C(F)(F)F)c1,?,-7%,1%,16µM*
Cc1noc2c(NCc3ccncc3)cc(-c3ccc(Cl)cc3)nc12,/,/,/,-2%[176 µM]
CO[C@H]1[C@H](NC(=O)c2cc3ccccc3n2C)c2ccccc2C12CCNCC2,/,/,/,26%
O=C(/C=C/c1cccnc1)c1cccc2ccccc12,/,/,/,-14%
CC(C)(C)c1ccc(C(=O)N/C(=C\c2ccco2)C(=O)Nc2ccccc2C(=O)O)cc1,3%,0%,1%,32µM*
O=C(/C=C/c1ccc(-c2cccc(Cl)c2)o1)c1cc(Cl)ccc1Cl,/,/,/,18µM*
SMILES,USP2a block,PTAP TSG101 blk,Eya2 inh,12-LOX inh
COc1ccccc1-c1n[nH]c(=S)n1N,-6%,0%,6%,14µM*
Clc1cccc(Cc2c(-c3ccco3)nc3ccc(Br)cn23)c1,/,/,/,11µM*
Cc1cccc(C(=O)Nc2ccc(C3(C(=O)NCCC(C)C)CCCCC3)cc2)c1,/,/,/,7.9µM*
S=C1NC2=C(CCc3ccccc32)C(c2ccccc2Cl)N1 (stereo unspecified),/,/,/,8.9µM*
CCN(CC)S(=O)(=O)c1ccc(Cl)c(NC(=S)NC(=O)C2CCCC2)c1,1%,-7%,-7%,16µM*
CN(C)c1ccc(-c2csc(C(O)(c3ccccc3)C(F)(F)F)n2)cc1 (stereo unspecified),/,/,/,18µM*
COc1ccc(C2CC(=O)NC3=C2C(=O)CC(C)(C)C3)cc1 (stereo unspecified),/,/,/,15%
